Results published in PubChem BioAssay (NCI).
The panel holds about 83,000 compounds, 20% with a hit somewhere; the sample as a whole holds those more often.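 Assay: single dose, 48 h. Readout: percent growth (0 = no net growth; negative = cell death). Active: <10.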 Unmarked numbers belong to inactive results. The source made the active and inactive calls.

What was measured:
Test in all cases: NCI-60 one-dose screen, 48 h (100 = growth as untreated, 0 = no growth, -100 = all killed)
Conditions in all cases: 10 µM
[1] = test system: NCI-H23 lung
[2] = test system: NCI-H226 lung
[3] = test system: NCI-H322M lung
[4] = test system: HOP-62 NSCLC
[5] = test system: NCI-H460 lung
[6] = test system: HOP-92 NSCLC
[7] = test system: NCI-H522 lung
[8] = test system: A549/ATCC NSCLC
[9] = test system: 786-0 renal
[10] = test system: COLO 205 colon
[11] = test system: DU-145 prostate
[12] = test system: K-562 leukemia
[13] = test system: MALME-3M melanoma
[14] = test system: MDA-MB-231 breast
[15] = test system: SF-268 CNS
[16] = test system: SF-295 CNS
[17] = test system: SF-539 CNS
[18] = test system: UACC-257 melanoma
[19] = test system: M14 melanoma

| SMILES | growth [1] | growth [2] | growth [3] | growth [4] | growth [5] | growth [6] | growth [7] | growth [8] | growth [9] | growth [10] | growth [11] | growth [12] | growth [13] | growth [14] | growth [15] | growth [16] | growth [17] | growth [18] | growth [19] |
| --- | --- | --- | --- | --- | --- | --- | --- | --- | --- | --- | --- | --- | --- | --- | --- | --- | --- | --- | --- |
| C/C(=N\NC(N)=S)c1ccc(Nc2nc(SC(C)C)nc(-c3ccccc3)c2C#N)cc1 | 52.5% | 27.5% | 74.3% | 34.4% | 41.7% | -11.1% (active) | 78% | 53.7% | 18.2% | 92.5% | 70.5% | 87.2% | 55.7% | 40.5% | 54.8% | 44.3% | 30.7% | 85.1% | 77.4% |
| COc1ccc(CN2[C@@H](C(=O)NCc3ccc(C(=O)NO)cc3)Cc3c([nH]c4ccccc34)[C@@H]2C2CC2)cc1 | 21.3% | 50.8% | 42% | 24% | 13.7% | -3.87% (active) | -17% (active) | 40.3% | 28.4% | -40.3% (active) | 15.8% | 6.95% (active) | 12.8% | 5.56% (active) | 20.9% | 3.12% (active) | 15.3% | 36.3% | 16.1% |
| CN1C(=O)N(C)C2SC(N/N=C/c3cccs3)=NC21 (centres undefined) | 38.4% | 68.2% | 69.3% | 37.7% | 13.2% | 55.6% | -14.6% (active) | 44.2% | 37.3% | 26.8% | 49.5% | 11.8% | 24.6% | 27.3% | 35.7% | 7.99% (active) | 4.32% (active) | 50.3% | 7.65% (active) |
| CC(C)(C)c1ccc(NCc2cn(-c3ccc(C(=O)O)cc3)nc2-c2ccc(C#N)cc2)cc1 | 8.82% (active) | 31.6% | 41% | 36.2% | 11.6% | -3.79% (active) | 57.1% | 24.3% | 22.8% | 34.8% | 36.1% | 14.8% | 42.9% | 41.9% | 33.9% | 19.2% | 14.3% | 45.5% | 30.1% |
| O=C1CCC(N2Cc3cc(NC(=O)COc4ccccc4)ccc3C2=O)C(=O)N1 (centres undefined) | 101% | 48.1% | 80.3% | 65.7% | 113% | -0.508% (active) | 91% | 85% | 71.8% | 74.6% | 111% | 93.6% | 19.2% | 25.1% | 87.3% | 71.5% | 78.4% | 110% | 56.3% |
| COC(=O)C[C@](O)(CCCC(C)(C)O)C(=O)O[C@H]1C(OC)=C[C@@]23CCC(=O)N2CCc2cc4c(cc2[C@@H]13)OCO4 | 101% | 79.4% | 112% | 93.1% | 44.3% | 116% | 78.4% | 94.9% | 97.9% | 118% | 103% | 96.7% | 81.5% | 117% | 101% | 103% | 93.3% | 109% | 102% |
| C=CCn1c(SCC(=O)Nc2ccc(C(=O)/C=C/c3ccccc3)cc2)nnc1-c1c[nH]c2ccccc12 | 68.3% | 35.4% | 79.5% | 74.1% | 78.6% | 70.4% | 60.6% | 63.5% | 79.1% | 59.7% | 65.8% | 14.6% | 92.4% | 69.3% | 53.3% | 35% | -7.36% (active) | 80.3% | 35.3% |
| N#Cc1ccc(-c2nn(-c3ccc(C(=O)O)cc3)cc2CNc2cc(Cl)cc(C(F)(F)F)c2)cc1 | -12.8% (active) | 4.02% (active) | 36.4% | 6.03% (active) | 6.19% (active) | -26.6% (active) | 19.5% | 29.7% | 11.5% | 55.7% | 26.7% | 19.4% | 14.7% | 27.7% | 31.9% | 9.39% (active) | -26.4% (active) | 14.9% | 11.3% |
| O=C(CSc1nnc(-c2c[nH]c3ccccc23)n1-c1ccccc1)Nc1ccc(C(=O)/C=C/c2cccc([N+](=O)[O-])c2)cc1 | 86.2% | 72.7% | 100% | 98.2% | 99.2% | 104% | 82.1% | 97.2% | 101% | 119% | 95.9% | 86.1% | 90.9% | 91.7% | 78.8% | 88.4% | 89.6% | 102% | 94.1% |
| O/N=C(\CSc1nnc(-c2c[nH]c3ccccc23)n1-c1ccccc1)c1ccc(Cl)cc1 | 47.3% | 14.3% | -49.3% (active) | -64.1% (active) | 10.5% | -8.42% (active) | 12.4% | 21.5% | 34.1% | 10.2% | -30.9% (active) | 6.93% (active) | 11.1% | -54.5% (active) | -49% (active) | 14.1% | 29.5% | 44.3% | -47.3% (active) |
| CN1C(=O)N(C)C2SC(N/N=C/c3ccccc3F)=NC21 (centres undefined) | 76.5% | 92.4% | 97.2% | 68.3% | 58.2% | 124% | 46.1% | 63.1% | 68.7% | 100% | 94.7% | 17.2% | 59.4% | 50.2% | 78.7% | 62% | 54.3% | 82.7% | 36.5% |
| COc1ccc(-c2nc(-c3ccccc3)c(-c3ccccc3)n2-c2ccc(S(=O)(=O)Nc3ncccn3)cc2)cc1OC | 94.8% | 75.1% | 77.4% | 76.9% | 95.6% | 56.6% | 89% | 87.6% | 64.6% | 133% | 89% | 76.8% | 106% | 62.2% | 82.9% | 46.5% | 67.2% | 113% | 93.9% |
| Clc1ccc2c(N/N=C/c3c[nH]c4ccc(Br)cc34)ccnc2c1 | -85.4% (active) | -64.4% (active) | -96.9% (active) | -59.1% (active) | 9.83% (active) | -69.1% (active) | -66.9% (active) | 1.71% (active) | -54.7% (active) | -44% (active) | -79.3% (active) | -25.5% (active) | -83% (active) | -90.4% (active) | -35.7% (active) | -99.4% (active) | -87.6% (active) | -83.8% (active) | -46.3% (active) |
| Cc1cc(=O)oc2cc(OCCCCOc3ccc(/C=C/C(=O)Nc4cccc(Cl)c4)cc3)ccc12 | 57.2% | 35.9% | 87.4% | 54.9% | 54.4% | 50.9% | 60.3% | 55.4% | 54.7% | 62.3% | 46.5% | 63.8% | 29.8% | 88.3% | 61.4% | 78.6% | 72.6% | 81.5% | 71.9% |
| O=C(NO)c1ccc(CNC(=O)[C@H]2Cc3c([nH]c4ccccc34)[C@H](c3ccccc3)N2)cc1 | 34% | 64.2% | 43.2% | 18.7% | 27.7% | -2.26% (active) | -8.88% (active) | 50.6% | 53.9% | -55.5% (active) | 29.5% | 11.6% | 15.2% | 7.55% (active) | 40.3% | 17.7% | 34% | 21.4% | 27.5% |
| N#Cc1ccc(-c2nn(-c3ccc(C(=O)O)cc3)cc2CNc2cccc(Br)c2)cc1 | 10.6% | 44.4% | 85.5% | 42% | 37.8% | 56.5% | 73.4% | 55.7% | 45% | 117% | 76.8% | 46.3% | 95.6% | 89.4% | 51.7% | 42.5% | 38.6% | 65.7% | 37.2% |
